Screening results as filed in PubChem.
CHX counter: counter-screen for Shiga toxin inhibitors: cycloheximide protein synthesis inhibition | AID 2314 | cell reporter, cycloheximide protein synthesis inhibition counterscreen | max response, % | hit rate 12% among 300,000; in the data active = max response mostly above about 13%, no sharp cut-off; inactive = mostly below about 14%; note: read at 38.3 µM for the half of the compounds with a filed dose; 0% is about no effect
LmPK inh: inhibitors of Leishmania mexicana pyruvate kinase | Q27686 | purified LmPK, Kinase-Glo ATP luminescence, 1 h | Potency, µM (top dose mostly 57.5 µM), for the others: at the highest dose activity change, negative = inhibition, most hits filed as inhibitors | hit rate 0.37% among 290,000; note: potency is the fitted concentration of half-maximal effect; % is set by controls: 0 for no effect and ±100 for the full control effect
Target sequence (Q27686 whole entry, looked up): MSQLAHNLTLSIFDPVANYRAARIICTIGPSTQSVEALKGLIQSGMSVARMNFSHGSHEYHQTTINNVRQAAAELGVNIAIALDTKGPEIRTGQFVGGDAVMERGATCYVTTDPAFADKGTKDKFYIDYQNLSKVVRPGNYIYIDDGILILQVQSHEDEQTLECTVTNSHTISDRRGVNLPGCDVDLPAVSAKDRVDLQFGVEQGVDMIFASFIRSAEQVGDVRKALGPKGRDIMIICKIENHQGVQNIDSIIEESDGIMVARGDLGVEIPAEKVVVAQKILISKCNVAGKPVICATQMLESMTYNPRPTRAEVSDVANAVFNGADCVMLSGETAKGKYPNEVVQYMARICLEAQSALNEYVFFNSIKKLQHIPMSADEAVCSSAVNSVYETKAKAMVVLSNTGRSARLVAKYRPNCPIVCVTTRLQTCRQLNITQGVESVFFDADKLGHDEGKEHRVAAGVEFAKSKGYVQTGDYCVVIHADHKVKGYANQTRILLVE
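qHTS format; LmPK 0.1 nM; substrates PEP 0.5 mM and ADP 0.1 mM. One-hour room-temperature incubation, then coupled luciferase luminescence; 0.5 nM enzyme wells mark activation.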
Shiga toxin inh: inhibitors of Shiga toxin in Vero cells. Vero cells, Shiga toxin protein synthesis inhibition reporter. inhibition, % at 38.7 µM. hit rate 9.2% among 290,000. AID 2315; in the data active = inhibition mostly above about 28%, no sharp cut-off; inactive = mostly below about 43%; note: 0% is about no effect
Pf growth 96h: P. falciparum growth inhibition at 96 hours; P. falciparum luciferase reporter growth, 96 h; Potency, µM (doses to about 28.7 µM), for inactives: at the highest dose activity change, negative = inhibition, most hits filed as inhibitors; AID 504834; hit rate 6.9% among 320,000; note: potency is the fitted concentration of half-maximal effect; % is set by controls: 0 for no effect and ±100 for the full control effect
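Erythrocytes infected with luciferase-expressing P. falciparum were dispensed at 2% hematocrit and 0.05% parasitemia (final), then incubated with compounds 96 hours at 37 C in 5% CO2. Luminescence after detection reagent addition reported growth.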
Pf growth 48h: P. falciparum growth inhibition at 48 hours (one generation); P. falciparum luciferase growth in erythrocytes, 48 h; Potency, µM (top dose mostly 28.7 µM), inactives show at the top dose activity change, negative = inhibition, hits mostly inhibitors; hit rate 5.9% among 310,000; AID 504832; note: potency is the fitted concentration of half-maximal effect; % is set by controls: 0 for no effect and ±100 for the full control effect
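Parasite viability was followed by luminescence of a genomically integrated firefly luciferase. Cultures held 0.1% parasitemia at 2% hematocrit (final), incubated under 5% CO2 at 37 C.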
Numbers without * were called inactive; ? = inconclusive; / = no result given; [ ] = dose if it differs, or a comment. Rows were chosen to be rich in hits. Some 22% of all compounds tested hit in one or more screens of this group. Unless noted, calls come from the whole dose curve; as a rule, active = well fitted inhibition curve with a large enough effect; inconclusive = small, poorly fitted or top-dose-only effect, or another doubt; inactive = no such curve, though single readings can be large or run the other way.

SMILES | CHX counter | LmPK inh | Shiga toxin inh | Pf growth 96h | Pf growth 48h
CCCCC(=O)N1CCCC(c2nc(-c3cccc(OC)c3)no2)C1 (centres undefined) | 41.2* | -16.6% | 82.5* | ? | 32.8%
CCN(CC)C(=O)c1cc(-c2ccc(Br)cc2)on1 | 46.5* | 0.1% | 89.9* | ? | 179.4%
COc1ccc(-n2nc3c(N4CCC(C(=O)NCCc5ccccc5C)CC4)nnc(C)c3c2C)cc1 | -6.4 | -2.6% | -6.7 | -1.3% | -10.6%
Cc1cccc(NC(=O)c2cc3ccccc3o2)c1 | 50.0* | 14.1µM* | 94.6* | 496.5% | 330.5%
O=C(Nc1ccc(-c2nc3cccnc3s2)cc1)C1CCCO1 (centres undefined) | 17.4 | 14.1µM* | 13.2 | -9.7% | 84.3%
Cc1ccc(NC(=O)CSc2nnc(-c3ccncc3)o2)cc1 | 3.5 | 1.4% | 17.0 | 52.4% | 41.7%
COc1ccc(-c2[nH]c(-c3ccc4c(c3)OCO4)nc2-c2ccccc2)cc1 | 6.5 | 2.1% | -12.9 | ? | ?
C/C(=N\NC(=O)C1COc2ccccc2O1)c1ccccn1 (centres undefined) | 15.6* | -1.0% | 23.9 | 2.62µM* | 2.62µM*
CCOc1ccc2cc(C3CC(c4ccco4)=NN3S(C)(=O)=O)c(=O)[nH]c2c1 (centres undefined) | 9.0 | -0.5% | 21.4 | -12.9% | -7.3%
CC(C)CNC(=O)c1ccccc1Oc1ccccc1 | -4.5 | 0.2% | -5.8 | 14.7µM* | /
COc1cccc(CC(NC(C)=O)C(=O)NC2CCN(S(=O)(=O)c3ccc(NC(C)=O)cc3)CC2)c1 (centres undefined) | -0.9 | 1.4% | -8.3 | -2.2% | -22.7%
COc1ccc(/C=N/NC(=O)c2cc(-c3ccccc3)nc3ccccc23)c(OC)c1 | 17.6* | -6.6% | 40.4 | 28.3% | 0.0%
CCC(C)(C)n1nnnc1C(c1cc2cc(C)cc(C)c2[nH]c1=O)N1CCN(Cc2ccc3c(c2)OCO3)CC1 (centres undefined) | -0.1 | 8.4% | 2.3 | 0.522µM* | /
Cc1cc(NC(=O)Nc2cccc([N+](=O)[O-])c2)no1 | 17.1 | -3.4% | 18.0 | 38.7% | 10.5%[5.75 µM]
Cc1ccc(C)n1-c1ccc(-c2ccnc(N)n2)cc1 | 24.3* | -0.2% | 28.3 | ? | ?
CCN(CC(=O)Nc1sc2c(c1C#N)CCC(C)C2)Cc1nc2ccccc2c(=O)[nH]1 (centres undefined) | 8.9 | 2.7% | 7.8 | ? | ?
COc1ccc2c(c1)C(=O)N(c1ccccc1OC)C(=O)C2(C)C | -3.3 | 9.5% | -17.4 | 46.0% | /
Cc1ccc(C(=O)OCC(=O)N(C)C2CCS(=O)(=O)C2)cc1[N+](=O)[O-] (centres undefined) | -1.6 | 3.7% | -2.4 | 7.8% | 16.6%
O=C(N/N=C/C(Br)=C/c1ccccc1)c1cccs1 | 63.1* | -3.2% | 122.5* | 8.5% | 254.4%
CC(C)(C)n1ncc2c(=O)n(CC(=O)Nc3ccccc3)cnc21 | 11.5 | 1.7% | 16.8 | 3.8% | 1.5%
Cc1ccc(NC(=O)c2cc(S(=O)(=O)N3CCc4ccccc43)cn2C)cc1C | 5.2 | 6.5% | 7.4 | -0.6% | ?
CCCCSc1nnc2c(n1)OC(C(=O)c1ccccc1)Nc1ccccc1-2 (centres undefined) | 15.0* | -3.4% | 25.2 | 3.7% | /
Cc1cc(NCC2CCCO2)n2c(nc3ccccc32)c1C#N (centres undefined) | 0.5 | 7.9% | -14.6 | ? | ?
Cc1ccccc1CN(C)C(=O)c1ccc2ccccc2n1 | -2.2 | -0.9% | 4.7 | 3.5% | 8.1%
CC(C)(CNC(=O)/C=C/c1ccc(F)cc1)CNC(=O)/C=C/c1ccc(F)cc1 | 14.8 | 0.0% | 33.8 | ? | -20.0%
O=C1OC(Cc2ccccn2)C(O)=C1C1=NCCCN1 (centres undefined) | 27.6* | -3.9% | 80.8* | 133.0% | 74.1%
CCn1cc(C(=O)NCCCN(C)c2ccccc2)c(=O)c2cc(S(=O)(=O)N(C)C)ccc21 | -2.0 | 1.6% | -7.0 | 14.7µM* | ?
CCOc1ccc(N/C(C)=C/C(=O)c2ccc3c(c2)OCCO3)cc1 | 55.6* | 1.9% | 60.3* | ? | 111.8%
CC(C)NC(=O)C(=O)c1cn(C)c2ccccc12 | 4.7 | -0.2% | -9.1 | 44.6% | 30.4%
